Screening results from PubChem.
FBW7 act: human FBW7 E3 ligase activation, primary screen | hit rate 0.13% among 650,000 | Q969H0 | AID 1259310 | AlphaScreen FBW7–phospho-cyclin E peptide binding, activator screen | normalized activity (activation), % at 26.1 µM; in the data active means normalized activity above about 1.9%;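 further: purified mutant Fbw7 with reduced substrate affinity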
Target sequence (Q969H0 whole entry, looked up): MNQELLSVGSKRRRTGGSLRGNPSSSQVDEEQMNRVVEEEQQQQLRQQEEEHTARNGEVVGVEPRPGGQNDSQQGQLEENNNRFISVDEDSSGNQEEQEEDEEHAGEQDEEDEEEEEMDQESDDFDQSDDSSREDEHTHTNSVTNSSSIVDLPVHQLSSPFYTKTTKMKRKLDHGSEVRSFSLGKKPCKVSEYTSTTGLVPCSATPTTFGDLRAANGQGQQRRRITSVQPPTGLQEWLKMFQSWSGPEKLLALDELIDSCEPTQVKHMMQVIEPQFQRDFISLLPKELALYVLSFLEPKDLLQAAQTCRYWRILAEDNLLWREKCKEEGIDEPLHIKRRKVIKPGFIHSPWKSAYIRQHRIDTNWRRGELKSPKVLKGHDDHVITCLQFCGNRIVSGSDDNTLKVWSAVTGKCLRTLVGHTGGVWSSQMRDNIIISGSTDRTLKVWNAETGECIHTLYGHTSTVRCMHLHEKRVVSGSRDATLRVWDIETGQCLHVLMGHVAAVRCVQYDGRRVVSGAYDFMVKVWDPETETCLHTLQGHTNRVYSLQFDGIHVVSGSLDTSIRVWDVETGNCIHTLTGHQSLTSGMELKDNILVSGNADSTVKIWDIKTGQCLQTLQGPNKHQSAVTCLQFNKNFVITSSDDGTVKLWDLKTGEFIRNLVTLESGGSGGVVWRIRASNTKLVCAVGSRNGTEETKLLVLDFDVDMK
TEAD-YAP block: TEAD-YAP interaction inhibition | HEK-TIYL cells, TEAD-Gal4/YAP UAS-luciferase luminescence | inhibition, % at 9.12 µM | hit rate 1.4% among 640,000 | AID 1259422; in the data active means inhibition above about 32%;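 further: 0% = median of test compound wells and 100% = reference inhibitor wells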
GPR151 activ: activators of human GPR151 | Q8TDV0 | PathHunter beta-arrestin GPR151 cells, luminescence | activation, % at 11.2 µM | hit rate 1% among 650,000 | AID 1508602; in the data active means activation above about 4.9%;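 further: 0% = median of compound wells and 100% = cells with positive control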
MITF primary: blocks human microphthalmia-associated transcription factor | O75030 | AlphaScreen MITF homodimerization, bead proximity signal | inhibition, % at 2.6 µM | hit rate 0.91% among 650,000 | AID 1259374; in the data active means inhibition above about 50%;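 further: 0% = vehicle wells with protein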
MITF confirm: confirmation of human MITF inhibitors; hit rate 16% among 4,700; AID 1259372; AlphaScreen MITF homodimerization, biotin/His-MITF beads; inhibition, % at 2.6 µM; shares compounds with MITF primary;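 active means inhibition above a cutoff derived from the DMSO control wells, cut at about 28% in these data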;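 further: 0% = MITF dimer wells with DMSO only; inhibitors lower the bead chemiluminescence by keeping MITF from dimerizing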
AlphaScreen DR: AlphaScreen optical interference, dose response counter-screen. shares compounds with MITF primary. AlphaScreen optical interference counterscreen, cell-free. IC50, µM. hit rate 6% among 480. AID 1259373; call rule not given here
AlphaScreen intf2: AlphaScreen optical interference, counter-screen; shares compounds with MITF primary; inhibition, % at 2.6 µM; hit rate 7.6% among 4,700; LysRS AlphaScreen counterscreen, signal interference, triplicate;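 active means inhibition above a cutoff derived from the DMSO control wells, cut at about 30% in these data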
* hit, by the source's call; nt = no result given; ! = not active in a repeat. An excerpt weighted towards active compounds, which were near 3.4% of everything screened.

SMILES | FBW7 act | TEAD-YAP block | GPR151 activ | MITF primary | MITF confirm | AlphaScreen intf2 | others
CCOCc1nnc(NC(=O)c2sc3ccccc3c2Cl)s1 | 0 | 2 | 1 | 12 | nt | nt
O=C(Cc1ccc([N+](=O)[O-])cc1)NNC(=S)NCC1CCCO1 (stereo not drawn) | 0 | 4 | 0 | 3 | nt | nt
COc1ccccc1C(=O)N1CCN(Cc2ccc3ccccc3c2)CC1 | 0 | 22 | 0 | 45 | nt | nt
N#Cc1ccc(NC(=O)c2cc3nc(-c4ccc(Cl)cc4)cc(C(F)(F)F)n3n2)cc1 | 0 | -10 | -1 | -237 | nt | nt
Cc1occc1C(=O)NCc1ccco1 | 0 | -3 | -1 | 41 | nt | nt
COc1ccc(C(=O)N2CCN(Cc3ccc(C(F)(F)F)cc3)CC2)cc1OC | 0 | 49* | 0 | 51* | 7 | 12
CCn1c(COc2cccc3cccnc23)nnc1SCC(=O)NC(C)(C)C | 0 | -4 | 1 | 13 | nt | nt
COc1cc(OC)c(OC)cc1CN1CCN(Cc2cc(OC)c3c(c2)OCO3)CC1 | 0 | 4 | -1 | 59* | -8 | -6
N/C(=N\OC(=O)c1ccccc1)c1ccc(Cn2cc(C(F)(F)F)ccc2=O)cc1 | 0 | 2 | 0 | 54* | 10 | 12
O=C(C1CCN(Cc2ccccc2)CC1)N1CCN(Cc2ccccc2)CC1 | 0 | 19 | -1 | 55* | 6 | 13
O=C(COc1ccc(F)cc1)N/N=C/c1cccc2cccnc12 | 0 | 11 | -1 | 59* | 28* | 86*
O=S(=O)(c1ccc2ccccc2c1)N1CCN(Cc2ccccc2F)CC1 | 0 | 1 | 0 | 54* | 11 | 16
CCCCc1nc2ccccc2c(NC(=O)CNC2CCCCC2)c1CCC | 0 | 9 | -1 | 66* | 1 | 5
O=[N+]([O-])c1ccccc1S(=O)(=O)N1CCN(Cc2ccncc2)CC1 | 0 | -3 | 0 | 76* | 10 | 15
COc1cc(CN2CCN(C(=O)CC(C)C)CC2)c([N+](=O)[O-])cc1OC | 0 | -7 | -1 | 60* | 2 | -2
COc1ccccc1N1C(=O)c2cccc3c(N(C)CCO)ccc(c23)C1=O | 0 | 2 | -1 | 74* | -1 | 1
O=c1oc(-c2ccco2)nc2sc3c(c12)CCCC3 | 0 | 2 | -2 | 2 | nt | nt
O=C(O)c1ccc(O)c(C=Nc2ccc(N=Cc3cc(C(=O)O)ccc3O)cc2)c1 | 0 | -11 | -1 | 70* | 73* | -9 | AlphaScreen DR=>6.5
CCOc1ccc(CN2CCN(Cc3ccc(OC)c(OC)c3)CC2)cc1 | 0 | 25 | 2 | 47 | nt | nt
COc1ccc(C)c2sc(=NC(=O)c3ccccc3S(C)(=O)=O)n(C)c12 | 0 | 0 | -2 | -10 | nt | nt
CCOC(=O)c1c(NC(=O)c2cccc([N+](=O)[O-])c2)sc(C(C)=O)c1C | 0 | 4 | 0 | -11 | nt | nt
Cc1ccc(S(=O)(=O)NCCCSC2CCCCC2)cc1 | 0 | 0 | -1 | -5 | nt | nt
Cc1cc(C)c(OCC(O)CN2CCN(Cc3ccc4c(c3)OCO4)CC2)c(C)c1 (stereo not drawn) | 0 | -1 | -1 | 52* | -5 | -7
CN(C)c1ccc(O)c2c1C[C@H]1C[C@H]3[C@H](N(C)C)C(=O)C(C(N)=O)=C(O)[C@@]3(O)C(=O)C1=C2O | 0 | 0 | 1 | 73*! | 64* | -15 | AlphaScreen DR=>6.5
O=C1C(=O)N(Cc2ccc([N+](=O)[O-])cc2)c2ccccc21 | 0 | 9 | 0 | 11 | nt | nt
SMILES | FBW7 act | TEAD-YAP block | GPR151 activ | MITF primary | MITF confirm | AlphaScreen intf2 | others
Cc1cc(C(=O)O)ccc1-c1ccc(/C=C2/NC(=O)NC2=O)o1 | 0 | 12 | 1 | 67* | 68* | 20 | AlphaScreen DR=>6.5
COc1ccc(-c2nc(NC3CCN(Cc4ccccc4)CC3)c3ncn(C(C)C)c3n2)cn1 | 0 | 19 | -1 | 0 | nt | nt
COC(=O)N/N=C\c1ccc(OC(=O)c2ccco2)cc1 | 1 | -2 | -4 | 5 | nt | nt
CN1CCCN(Cc2c(Cl)cccc2Cl)CC1 | 0 | 4 | 2 | 63* | 1 | 1
COc1ccc(Br)cc1CN(CCc1ccc2c(c1)OCO2)Cc1cccnc1 | 0 | 8 | -1 | 52* | -5 | -2
CN1CC(=O)N2CCN(C(=O)NC3CCCCC3)C[C@@H]2C1=O | 0 | 1 | 0 | 74* | 74* | -4 | AlphaScreen DR=>6.5
CCCn1c(/C=N/Nc2nc3ccccc3[nH]2)nc2ccccc21 | 0 | 1 | 1 | 17 | nt | nt
COc1cc(NC(=O)C2CCC(CNc3c(N4CCCC4)c(=O)c3=O)CC2)cc(OC)c1 (stereo not drawn) | 0 | 4 | 0 | 6 | nt | nt
COc1ccccc1C(=O)NC1(C(F)(F)F)NC(=O)N(c2ccccc2)C1=O (stereo not drawn) | 0 | 5 | 0 | 88* | 8 | 11
Cc1cc(N2CCCCC2)nc2ccc(NC(=O)CSc3ccncc3)cc12 | 0 | 3 | 1 | 2 | nt | nt
COc1ccc(CN2C(=O)C3C(C(=O)Nc4cccc(C)c4)C4C=CC3(O4)C2C(=O)NC2CCCCC2C)cc1 (stereo not drawn) | 0 | 1 | -2 | -5 | nt | nt
COc1cccc(CN2CCN(Cc3ccc(F)cc3)C(CCO)C2)c1OC (stereo not drawn) | 0 | 10 | 0 | 11 | nt | nt
Cc1ccnc(Nc2ccc(NCCNC(=O)c3ccc(F)cc3)nn2)c1 | -1 | 3 | 1 | 56* | 61* | 94*
CC(C)C[C@H]1NC(=O)[C@H]2CN(C(=O)NC3CCCCC3)CCN2C1=O | 0 | 12 | -1 | 74* | 41* | -7 | AlphaScreen DR=>6.5
Cc1ccc([N+](=O)[O-])c(OCCOCCN2CCN(Cc3ccccc3)CC2)c1 | 0 | -5 | 0 | 70* | 12 | 0
CC(C)C(=O)N1CCN(CC(O)COc2ccccc2C(C)C)CC1 (stereo not drawn) | 0 | 5 | -1 | 52* | 10 | 12
O=C(CNCc1ccccc1Cl)Nc1ccc(C(=O)N2CCCCC2)cc1 | 0 | 0 | 0 | 72* | 16 | 18
O=C(O)c1cccc(-n2cccc2/C=C2/NC(=O)N(c3cccc(Cl)c3)C2=O)c1 | 0 | 5 | 0 | 21 | nt | nt
COc1ccc(Cl)cc1-n1c(=S)sc2c(=O)[nH]c(SCc3ccc(F)cc3Cl)nc21 | 0 | 0 | 1 | -6 | nt | nt
COc1cc(OC)c(OC)cc1CN1CCN(Cc2cc(OC)c(O)c(OC)c2)CC1 | 0 | -3 | -1 | 60* | 2 | 9
COc1cc(CN2CCN(Cc3cccc(Br)c3)CC2)cc2c1OCO2 | 0 | 1 | 0 | 65* | 1 | 14
CCNc1ccccc1C(=O)OCC(=O)c1ccc(Cl)cc1 | 0 | -2 | -1 | -5 | nt | nt
C=CCNCCCCOc1ccc(C)cc1[N+](=O)[O-] | 0 | -2 | 1 | 75* | -4 | 0
Cc1ccc(-c2nc3cccnc3s2)cc1NS(=O)(=O)c1ccc(F)cc1F | 0 | -54 | -2 | -6 | nt | nt
Cc1ccc(C(C)(C)C)c(OCCN2CCOCC2)c1 | 0 | 1 | -1 | 65* | 7 | 5
Cc1cccc(Cl)c1OCCNC(C)(C)C | 0 | 3 | -1 | 20 | nt | nt
CCCCc1nc2ccccc2c(NC(=O)CN2CCN(C(=O)c3ccco3)CC2)c1CCC | 0 | -4 | -2 | 65* | -5 | 12
